Assay results taken from PMC4336329 (PLoS ONE, 2015).
Hit rate of the full screen: of about 310,000 compounds, about 14,000 (4.5%) showed an effect of 50% or more. Effects have a minus sign here. Only a selection was taken, and strong results are over-represented in it overall.

biological target: human ether-à-go-go-related gene (hERG) potassium channel (human, UniProt Q12809); test: primary screen, population patch clamp on CHO cells stably expressing hERG; higher = less effect of the substance
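Further: peak tail current of the secondary pulse compared with the same well before compound.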

human ether-à-go-go-related gene (hERG) potassium channel, sequence (Q12809 whole entry, looked up): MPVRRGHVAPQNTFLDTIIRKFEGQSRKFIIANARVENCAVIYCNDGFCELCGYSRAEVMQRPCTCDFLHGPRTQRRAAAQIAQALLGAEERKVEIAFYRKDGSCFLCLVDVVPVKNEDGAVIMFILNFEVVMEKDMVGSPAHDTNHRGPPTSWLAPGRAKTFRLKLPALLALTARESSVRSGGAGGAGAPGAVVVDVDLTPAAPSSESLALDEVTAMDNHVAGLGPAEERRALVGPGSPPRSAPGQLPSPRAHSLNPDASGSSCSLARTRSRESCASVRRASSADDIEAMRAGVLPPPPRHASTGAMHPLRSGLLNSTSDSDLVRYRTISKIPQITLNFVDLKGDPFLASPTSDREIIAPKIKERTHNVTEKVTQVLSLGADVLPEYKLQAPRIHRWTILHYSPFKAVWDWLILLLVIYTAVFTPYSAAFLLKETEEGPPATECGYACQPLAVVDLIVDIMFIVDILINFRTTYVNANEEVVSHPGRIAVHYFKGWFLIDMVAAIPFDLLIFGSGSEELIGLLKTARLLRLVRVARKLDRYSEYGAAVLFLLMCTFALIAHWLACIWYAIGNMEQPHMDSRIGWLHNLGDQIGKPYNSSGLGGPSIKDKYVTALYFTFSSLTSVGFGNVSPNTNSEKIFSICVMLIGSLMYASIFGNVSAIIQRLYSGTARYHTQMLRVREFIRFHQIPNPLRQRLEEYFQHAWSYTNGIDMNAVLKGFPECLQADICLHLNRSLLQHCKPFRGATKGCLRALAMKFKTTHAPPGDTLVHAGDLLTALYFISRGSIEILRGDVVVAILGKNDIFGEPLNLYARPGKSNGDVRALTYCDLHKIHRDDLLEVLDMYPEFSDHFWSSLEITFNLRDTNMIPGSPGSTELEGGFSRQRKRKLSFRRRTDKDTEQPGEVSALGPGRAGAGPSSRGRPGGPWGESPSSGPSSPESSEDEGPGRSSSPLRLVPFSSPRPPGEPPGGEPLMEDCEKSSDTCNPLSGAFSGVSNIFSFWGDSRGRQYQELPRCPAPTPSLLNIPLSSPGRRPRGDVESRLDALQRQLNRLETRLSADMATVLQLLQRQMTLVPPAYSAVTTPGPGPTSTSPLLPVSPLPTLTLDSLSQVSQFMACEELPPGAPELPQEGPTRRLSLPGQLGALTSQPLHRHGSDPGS

Row | SMILES | hERG current change (%, negative = inhibition) at 10uM
1 | Cc1oc(-c2cccs2)nc1CN1CCC(CO)(CCOc2ccccc2)CC1 | -67%
2 | O=C(CSCc1ccc([N+](=O)[O-])cc1)N/N=C/c1ccncc1 | -49.1%
3 | Cc1ccc(NC(=O)CSc2nc(=O)n(CCN(C)C)c3c2CCCC3)cc1Cl | -59.8%
4 | Cl.N=c1n(Cc2ccc(Cl)cc2)c2ccccc2n1CC(O)c1ccco1 (stereo not drawn) | -64.1%
5 | COc1ccccc1N1CCN(/N=C/c2ccc(C(=O)O)cc2)CC1 | 16.3%
6 | COc1cccc(CN2CCC(n3nccc3NC(=O)C3CC3)CC2)c1 | -44.7%
7 | Cc1cccc(NS(=O)(=O)c2cccc(C(=O)N3CCN(c4ccccn4)CC3)c2)c1 | -22.7%
8 | CCN(CC)CCNC(=O)C(Oc1ccccc1)Oc1ccccc1 | -65.4%
9 | CCOC(=O)CCc1c(C)nc2cc(-c3ccc(Cl)cc3)[nH]n2c1=O | -7.09%
10 | COc1ccc(S(=O)(=O)N(Cc2ccccc2)c2ccccc2C(=O)O)cc1 | 31.8%
11 | CC(Sc1nc2ccccc2c(=O)n1CC1CCCO1)C(=O)NC(C)c1ccccc1 (stereo not drawn) | -5.01%
12 | Cc1ccc(S(=O)(=O)NCc2ccco2)c(C)c1C | -4.4%
13 | COc1ccc(S(=O)(=O)N2CCOCC2)cc1C(=O)NCC(c1ccco1)N1CCCC1 (stereo not drawn) | 3%
14 | Cc1c(NC(=O)COC(=O)/C=C/c2cccc(Br)c2)c(=O)n(-c2ccccc2)n1C | -15.8%
15 | CC1CCN(c2ccc(S(=O)(=O)NC3=NCCCCC3)cc2[N+](=O)[O-])CC1 | -11.2%
16 | O=C(Nc1cccnc1)c1cc(-c2ccc(F)cc2)on1 | 10.9%
17 | O=C(C1CCCN(c2ncnc3c2nc2n3CCCCC2)C1)N1CCN(c2cccc(Cl)c2)CC1 (stereo not drawn) | -72.8%
18 | CS(=O)(=O)c1ccc(-n2c(=O)n(Cc3ccccc3)c(=O)c3[nH]cnc32)cc1 | -45.7%
19 | Cc1occc1-c1nnc(SCC(=O)Nc2ccc3c(c2)OCO3)n1CC1CCCO1 (stereo not drawn) | -2.13%
20 | Cn1cnc2c1c(=O)n(Cc1ccc(F)cc1Cl)c(=O)n2C | 5.82%
21 | CC(=O)N1c2ccccc2CCc2ccc([N+](=O)[O-])cc21 | 2.5%
22 | Cc1ccc(-n2c(O)c(C=NCc3ccccn3)c3ccccc3c2=O)cc1 | -3.79%
23 | CCc1nnc(NC(=O)CSc2nnc3ncccn23)s1 | 19.2%

Row | SMILES | hERG current change (%, negative = inhibition) at 10uM
24 | COc1ccc(C(=O)Nc2ccccc2C(N)=O)cc1 | -18.9%
25 | Clc1ccc2oc(-c3ccccn3)nc2c1 | -0.352%
26 | Cc1cc(C(=O)Nc2c(F)c(F)c(F)c(F)c2F)n(-c2ccccc2)n1 | -59.1%
27 | O=C(c1nn(Cc2ccccc2)c(=O)c2ccccc12)N1CCN(c2ccccn2)CC1 | -66.3%
28 | O=C(COc1ccc(C(=O)NCc2cccnc2)cc1)Nc1cccc(C(F)(F)F)c1 | -60.6%
29 | Cc1cc(C)nc(-n2nc(C)cc2NC(=O)CN2CCC(C)CC2)n1 | -65.6%
30 | CC(=O)OC(C(=O)NCc1ccc(F)cc1)c1ccccn1 (stereo not drawn) | 4.52%
31 | C(=N\Nc1nc(-c2ccccc2)cs1)/c1ccncc1 | -50.5%
32 | O=S(=O)(c1ccc(F)cc1)N1CCCC(c2nc(-c3ccc(F)cc3)no2)C1 (stereo not drawn) | -13.9%
33 | CCn1c(SCc2ccccc2)nnc1C1CCN(S(=O)(=O)c2ccc(OC)cc2)CC1 | -60.8%
34 | CN(C)c1ccc(NC(=O)CN2C3CCCC2CC(NC(=O)c2ccccc2)C3)cc1 (stereo not drawn) | -65.3%
35 | O=C(NCCc1ccccc1)c1ccc(CS(=O)(=O)c2ccc(Cl)cc2)o1 | -2.15%
36 | CCc1ccc(CN2CCC(n3nccc3NC(=O)c3ccc4c(c3)OCO4)CC2)cc1 | -72%
37 | COCc1nnc(NC(=O)c2cccc(NC(=O)c3ccccc3)c2)s1 | -8.59%
38 | O=[N+]([O-])c1cccc(Cl)c1NCCNS(=O)(=O)c1ccccc1 | -15.2%
39 | O=C(N/N=C\c1ccc(-c2ccc([N+](=O)[O-])cc2)o1)C1COc2ccccc2O1 (stereo not drawn) | -7.36%
40 | CCCNC(=O)c1ccc(N2CC3CC(C2)c2cccc(=O)n2C3)c(NC(=O)Nc2ccc(CC)cc2)c1 (stereo not drawn) | -78.7%
41 | Cc1ccc(Cc2c(C)c(C#N)c3[nH]c4ccccc4n3c2=O)cc1 | 11.4%
42 | COc1cc([N+](=O)[O-])cc(/C=N/NC(=O)Cn2cncn2)c1O | 5.88%
43 | COC(=O)Cn1cnc2c(C#N)c3n(c2c1=O)CCCCC3 | -8.01%
44 | Cc1ccc(NC(=O)CN(C)C(=O)CCC(=O)c2cccs2)cc1 | -16.2%
45 | CC1(C)CC(=O)C=C(NC2CCCCCC2)C1 | -1.93%
46 | Cc1ccc(N2CC(C(=O)NCCN3CCOCC3)CC2=O)cc1C (stereo not drawn) | 10.2%

Row | SMILES | hERG current change (%, negative = inhibition) at 10uM
47 | Cc1ccc(S(=O)(=O)NCCC(=O)NCc2ccccn2)cc1 | 11.1%
48 | CC(C)OC(=O)c1ccc(OC(=O)c2cccnc2)cc1 | 12.5%
49 | Nc1nccnc1C(=O)OCC(=O)Nc1ccc2[nH]c(=O)[nH]c2c1 | 17%
50 | CCC(C)N(CCNC(=O)CC1Oc2ccccc2NC1=O)C1CCCCC1 (stereo not drawn) | -57.7%
51 | COc1ccc(Nc2cc(C)nc3c(C)cccc23)cc1OC | -21.3%
52 | Cc1ccc(-c2cn(CCN)c(-c3ccc(Cl)nc3)n2)cc1 | -21.7%
53 | COc1cc(OC)c(OC)cc1CN1CCCC(C(=O)N2CCCC2)C1.O=C(O)C(=O)O (stereo not drawn) | 17.4%
54 | COc1ccc(NC(=O)CN2CCN(CC(=O)Nc3ccc(OC)cc3)CC2)cc1 | -76.6%
55 | CCOC(=O)N1CCC(NC(=O)CS(=O)(=O)Cc2nc(-c3cccc(OC)c3)oc2C)CC1 | -54.2%
56 | N#CCCN(Cc1cccnc1)C(=O)Nc1cccc(Cl)c1 | -10.9%
57 | COC(=O)C1=CO[C@@H](C)[C@H]2CN3CCc4c([nH]c5ccccc45)[C@@H]3C[C@H]12.Cl | -20.2%
58 | CC(CNc1ccc([N+](=O)[O-])cc1)NC(=O)c1ccccc1Br (stereo not drawn) | -50.6%
59 | N#Cc1ccc(-c2ccc(F)cc2)nc1SCC(=O)Nc1sc2c(c1C#N)CCC2 | 4.57%
60 | CCN(C)Cc1c(C(=O)N2CCc3ccccc3C2)nc2ccc(Cl)cn12 | -31.1%
61 | O=C(NCCNC(=O)c1cnccn1)c1ccc(Cl)c(Cl)c1 | -13.3%
62 | CC(C)c1nc2sc3c(c2c(=O)n1N)CC(C)(C)OC3 | 8.71%
63 | CCOC(=O)c1[nH]c2ccc(OC)cc2c1NC(=O)CCN1CCN(Cc2ccccc2)CC1 | -57.1%
64 | O=C1NC(=O)N(c2cccc(Cl)c2)C(=O)/C1=C\c1ccc(Sc2nc3ccccc3[nH]2)o1 | 13.9%
65 | COc1ccc(N2C(=O)C3C(c4ccc(OC)cc4O)NC(Cc4ccccc4)(C(=O)O)C3C2=O)cc1 (stereo not drawn) | 19.5%
66 | Cc1ccc(SC[C@H](c2ccccc2)N2CCN(CCc3ccccc3)CCC2=O)cc1 | -74.7%
67 | COC(=O)COc1ccc(C2Nc3c(Cl)ccc(C(=O)O)c3C3C=CCC32)cc1 (stereo not drawn) | 12.9%
68 | Cc1nn2cnc3sc4c(c3c2nc1=O)CCCC4 | -3.17%
69 | Cc1ccc(NC(=O)c2ccco2)c(NC(=O)c2ccccc2C)c1 | 17.9%

Row | SMILES | hERG current change (%, negative = inhibition) at 10uM
70 | COc1cccc(C(=O)N2CCC(N3CC(C)OC(C)C3)CC2)c1.O=C(O)C(=O)O (stereo not drawn) | 14.4%
71 | Cc1sc2ncnc(OCC(=O)N3CCN(S(=O)(=O)c4ccccc4)CC3)c2c1C | -2.31%
72 | O=C(CSc1nc2c(c(C(F)(F)F)n1)CCc1ccccc1-2)NCc1ccc(F)cc1 | 14.2%
73 | O=C(Nc1cccc(-n2cnnn2)c1)c1cccnc1 | 4.53%
74 | CCNC(=O)C12CCC(C)(c3nc4cc(C)c(C)cc4nc31)C2(C)C (stereo not drawn) | 33.5%
75 | CC(C)(CN1CCC(Cc2ccccc2)CC1)NS(=O)(=O)c1ccccc1.O=C(O)C(=O)O | -60.8%
76 | CCOC(=O)N1CCN(Cc2nc(N)nc(Nc3ccc(Oc4ccccc4)cc3)n2)CC1 | -70.7%
77 | O=C(Cc1cccc(F)c1)N1CCCC(CO)(Cc2ccc(F)cc2F)C1 (stereo not drawn) | -9.84%
78 | CCNc1nc(NCC)nc(OCC(=O)O)n1 | 7.6%
79 | CCCCCn1c(SCC(=O)OCC)nc2cc(C(=O)N3CCC(C(N)=O)CC3)ccc2c1=O | -58.4%
80 | Cn1cc(Br)c(C(=O)N/N=C/c2cccc(OC3CSC3)c2)n1 | -2.36%
81 | CC1(C)CC(=O)C(C=NCCN2CCN(C(=S)Nc3ccc(F)cc3)CC2)=C(O)C1 | -27.8%
82 | CCCP(=O)(CC(=O)N(CC)CC)c1ccccc1 (stereo not drawn) | 12%
83 | Cn1c(=O)c(=O)n(C)c2cc(N3CCCC3)c(NS(=O)(=O)c3ccc(Cl)cc3)cc21 | -44.3%
84 | O=C(Nc1ccnn1C1CCN(Cc2ccccc2)CC1)c1ccccc1Cl | -76.1%
85 | O=C(NCCC(=O)N1CCN(c2ncccn2)CC1)c1ccccc1 | 11.6%
86 | O=C(NC1CCN(C(=S)NCc2ccco2)CC1)NC12CC3CC(CC(C3)C1)C2 | 5.73%
87 | CCCCC(=O)N1CCN(c2nc3ccc(OCC)cc3s2)CC1 | -35.5%
88 | Cc1cc(C)cc(NC(=O)N2CCC(NC(=O)c3ccccc3C)CC2)c1 | 5.74%
89 | COc1cc(O)c(C(CC(=O)N2CCCCC2)c2ccc3c(c2)OCO3)c(OC)c1 (stereo not drawn) | 5.41%
90 | CC(CN1CCOCC1)OC(=O)c1ccccc1Cl.Cl (stereo not drawn) | 12%
